Data on 95 compounds can be found in PubChem BioAssay AID588591 (National Center for Advancing Translational Sciences (NCATS), 2011).

Out of some 390,000 compounds screened, about 4,700 (1.2%) were called active. Not shown: some 4% with an inconclusive outcome. Calls follow the shape of the dose curve; as a rule, active = well fitted inhibition curve with a large enough effect; inconclusive = small, poorly fitted or top-dose-only effect, or another doubt; inactive = no such curve, though single readings can be large or run the other way. What follows is part of a selection rich in actives, with near analogues and random picks from the rest. Entries that show only a call come without a potency.
Potency is read from the fitted curve at half-maximal effect.

Sequence of DNA polymerase eta (Homo sapiens) (Q9Y253 whole entry, looked up): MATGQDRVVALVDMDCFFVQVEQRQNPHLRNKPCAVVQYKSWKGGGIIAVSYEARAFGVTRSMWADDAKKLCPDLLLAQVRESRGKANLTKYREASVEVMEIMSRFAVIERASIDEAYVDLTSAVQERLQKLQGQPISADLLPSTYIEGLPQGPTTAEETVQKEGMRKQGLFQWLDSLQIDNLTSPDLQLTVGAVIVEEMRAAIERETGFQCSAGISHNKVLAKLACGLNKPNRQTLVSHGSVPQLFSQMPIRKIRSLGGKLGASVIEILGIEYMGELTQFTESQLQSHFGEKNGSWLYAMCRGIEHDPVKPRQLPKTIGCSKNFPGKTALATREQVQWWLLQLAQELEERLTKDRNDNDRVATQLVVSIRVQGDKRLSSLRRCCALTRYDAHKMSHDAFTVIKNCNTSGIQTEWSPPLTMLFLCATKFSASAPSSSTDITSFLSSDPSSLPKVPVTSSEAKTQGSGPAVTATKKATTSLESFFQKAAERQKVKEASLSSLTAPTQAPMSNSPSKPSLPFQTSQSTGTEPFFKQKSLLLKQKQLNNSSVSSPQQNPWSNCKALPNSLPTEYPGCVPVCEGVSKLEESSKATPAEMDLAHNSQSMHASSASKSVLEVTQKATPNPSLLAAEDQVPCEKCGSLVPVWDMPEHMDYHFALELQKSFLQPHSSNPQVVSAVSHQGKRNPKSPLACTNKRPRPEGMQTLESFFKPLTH

This test addresses DNA polymerase eta (Homo sapiens) (UniProt Q9Y253). The test is described as follows: qHTS for Inhibitors of Polymerase Eta. The note with it: recombinant Pol eta, fluorescent DNA replication assay; series mostly up to 114 µM. The procedure, abridged:
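Pol eta at 10 nM preincubated with compounds 15 min at room temperature; reaction started with fluorescent substrate (50 nM final) and read kinetically at 0 and 10 min.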
For the compound `COC(=O)c1ccccc1NC(=O)c1cc(-c2ccccc2O)no1`, the Potency entry is “inactive”. On to `Cc1ccnc(NC(=O)CCC(=O)N(CC(=O)NCCc2ccccc2)Cc2cccs2)c1`, for which the Potency result was “inactive”. On to `OC[C@H]1O[C@@H](n2cnc3c(N[C@H]4CC5CCC4C5)ncnc32)[C@H](O)[C@@H]1O` (stereo not given in full), for which the Potency entry is “inactive”. Consider `CC1=C(C(=O)Nc2ccccc2)C(c2ccc(C)cc2)n2nc(SCc3ccccc3C)nc2N1` (stereo not given), for which the Potency result is “inactive”. As for `CCc1ccc(S(=O)(=O)c2nnn3c2nc(NCc2ccccc2OC)c2cc(Cl)ccc23)cc1`, the entry is “inactive”; as for `CCCN(CCC)C(=O)C(Cc1ccccc1)NS(=O)(=O)c1ccc2c(c1)c(=O)n(C)c(=O)n2C` (stereo not given), “inactive”; as for `CCCn1c2ccccc2c2cnn(CC(=O)N(C)c3ccccc3CC)c(=O)c21`, “inactive”. Regarding `COc1cc(NS(=O)(=O)c2ccc(N/C=C(\C=O)c3nc4cc(Cl)ccc4o3)cc2)nc(OC)n1`, the Potency was 31.6 µM (active). With `CN(C(=O)CSc1nc2ccccc2n1Cc1ccccc1C#N)c1ccccc1`, the Potency entry is “inactive”. Regarding `Cc1ccc(NC(=O)c2oc3ccccc3c2C)c([N+](=O)[O-])c1`, the Potency result was “inactive”. As for `Cc1cc(=O)c2cc(C(=O)Nc3cccc(C)c3C)ccc2[nH]1`, the entry is “inactive”. Then `CCC1(C)CC(=O)NC1=O` (stereo not given), with “inactive”.

Consider `COc1ccc(OC)c(NC(=O)/C=C/c2ccc(C)o2)c1`, for which the Potency result was “inactive”. As for `Cc1oc(-c2ccccc2F)nc1CN1CCC(C(=O)NCCc2ccc(Cl)cc2)CC1`, the entry is “inactive”.

On to `CCCCN(C)S(=O)(=O)c1ccc(C(=O)Nc2sc3c(c2C(N)=O)CC(C)(C)NC3(C)C)cc1`, for which the Potency entry is “inactive”.

Consider `NC1=CC(=O)C(=O)c2cccnc21`, for which the Potency is 8.91 µM (active).

As to `Cc1ccc(C(=O)N/N=C/c2sc(=O)n(Cc3cccc(C(=O)O)c3)c2Cl)cc1`, the Potency result was “inactive”. As to `Cc1nc2nc(SCC(=O)N(Cc3ccccc3)C(C)C)nn2c(C)c1Cc1ccccc1Cl`, the Potency result is “inactive”. Take `COc1ccc(CCNC(=O)c2c3c(nc4ccccc24)C(=O)N(C2CCCCC2)C3)cc1OC`: the Potency result was “inactive”. With `CCOc1ccc(NC(=O)c2cn(C3CCCCC3)c(=O)c3c2c2ccccc2n3C)cc1`, the Potency entry was “inactive”. As to `Cc1ccc2c(c1)-c1c(cnn1CC(=O)Nc1ccccc1C#N)CO2`, the Potency result was “inactive”. As for `CCCn1c(=O)c2[nH]c(-c3ccc(OCC(=O)NCCN)cc3)nc2n(CCC)c1=O`, the entry is “inactive”. For the compound `CC(C)C[C@H](NC(=O)[C@H](O)[C@H](N)Cc1ccccc1)C(=O)O`, the Potency entry was “inactive”. For `CCn1c(SCC(=O)NCc2ccco2)nnc1-c1ccc(N)cc1`, the Potency result was “inactive”.

Regarding `N#CCC(=O)N/N=C/c1ccc(SCC(=O)Nc2ccccc2)o1`, the Potency entry was “inactive”. As for `O=C(Nc1ccc2nc(SCC(=O)N3CCCc4ccccc43)sc2c1)c1ccc(F)cc1`, the Potency entry was “inactive”. On to `COC(=O)c1sc(-c2ccc(C(C)(C)C)cc2)cc1NC(=O)/C=C/C(=O)O`, for which the Potency is 79.4 µM (active).

Turning to `CCc1ccccc1N1C(=O)CN(S(=O)(=O)CC)CC1(C)C(=O)NC1CCCCC1` (stereo not given), the Potency result is “inactive”. As for `Cc1cc(C(C)(C)C)cc(S(=O)(=O)Nc2ccc(C(=O)O)cc2)c1C`, the entry is “inactive”; as for `O=C(Nc1ccc2cn[nH]c2c1)c1ccc(S(=O)(=O)N2CCOCC2)cc1`, “inactive”. Turning to `CCc1ccc(CNCc2c(C(=O)O)n(Cc3ccc(F)cc3Cl)c3cc(OC)ccc23)cc1`, the Potency result was “inactive”. `Cc1ccc(Cl)cc1N1CCN(C(=O)c2cnc3c(-c4ccc(F)cc4)c(C)nn3c2C)CC1`: the Potency result was “inactive”. Turning to `O=c1[nH]n2c(=O)c3c([nH]c2c1N=Nc1ccccc1)CCC3`, the Potency is 31.6 µM (active). `CCOC(=O)c1ccc(NC(=O)c2csc3c2CCCCC3)cc1`: the Potency result was “inactive”.

Turning to `CCOc1ccc(-c2cc3nc(C4CCN(C(=O)OC(C)(C)C)CC4)c(C(=O)Nc4ccc(C(=O)OC)cc4)cn3n2)cc1`, the Potency result was “inactive”. On to `COc1ccccc1-n1c(C)nc2cc(C(=O)NCc3ccc4c(c3)OCO4)ccc21`, for which the Potency entry is “inactive”. For the compound `CCc1ccccc1OCC(=O)Nc1nnc(C2CC2)s1`, the Potency result is “inactive”.

As for `Cc1ccc(OCCSc2nc(-c3cccs3)nc3cc(=O)[nH]n23)cc1Cl`, the Potency is 79.4 µM (active). On to `Cn1c(=O)c2c(SCC(=O)N3CCc4ccccc43)nc(-c3ccc(Cl)cc3)nc2n(C)c1=O`, for which the Potency result was “inactive”. Regarding `CCCOc1cccc(C(=O)Nc2cccc(NC(=O)c3ccc(C(C)(C)C)cc3)c2)c1`, the Potency result is “inactive”. In the case of `CCOc1ccccc1CNCc1c(C(=O)O)c(C)n(Cc2ccc(C)cc2)c1C`, the Potency result is “inactive”. As for `O=C(CCc1nc2sc3c(c2c(=O)[nH]1)CCCC3)NCC(=O)Nc1ccccc1Br`, the figure is 8.91 µM (active); as for `Cc1cc(-c2n[nH]c(=S)n2-c2ccc(C)c(C)c2)no1`, “inactive”; as for `CCc1nn(CC(=O)NCC(C)c2ccccc2)c(=O)c2cc3occc3n12` (stereo not given), “inactive”. Regarding `Cc1noc(C)c1NC(=O)Nc1ccc2c(c1)C(=O)N([C@H](C)CO)C[C@H](C)[C@@H](CN(C)C(=O)Nc1ccc(C(F)(F)F)cc1)O2`, the Potency result was “inactive”.

As to `COc1cccc(NC(=O)C(=O)NCC(c2ccc3c(c2)OCO3)N2CCN(C)CC2)c1` (stereo not given), the Potency entry is “inactive”. Consider `CCOC(=O)c1c(NC(=O)/C(C#N)=C/c2ccccc2)sc2c1CCC2`, for which the Potency result was “inactive”. For the compound `CC1(OC(=O)C2CCCC2)C(=O)C=C2C=C(c3ccc(C#N)cc3)OC=C2C1=O` (stereo not given), the Potency was 20 µM (active). As for `COc1cc(Cl)c(NC(=O)C(NS(=O)(=O)c2cccs2)C(C)C)c(OC)c1` (stereo not given), the Potency result was “inactive”.

With `CCc1nn(CC(=O)N2CCN(CC)CC2)c(=O)c2cccn12`, the Potency entry was “inactive”. For `Cc1ccc(N(CC(=O)NCc2ccc(Cl)cc2)S(=O)(=O)N(C)C)cc1`, the Potency entry is “inactive”. On to `Cn1c(SCC(=O)N2CCCc3ccccc32)ncc(C(=O)Nc2ccc(F)cc2)c1=O`, for which the Potency result was “inactive”.

With `O=C(O)c1ccc(NN=CC2=C(N3CCOCC3)/C(=C/c3ccccc3)CC2)cc1`, the Potency is 39.8 µM (active). As to `Cc1cccc(NC(=O)CSCC(=O)Nc2nnc(C3CC3)s2)c1`, the Potency entry was “inactive”. As for `CCN(CCCNC(=O)c1cc2c(=O)n(CC)c3ccccc3c2s1)Cc1ccccc1`, the Potency result was “inactive”. With `CC(C)CCNC(=O)CSc1nc2ccccc2nc1Cc1ccc(Cl)cc1`, the Potency result was “inactive”. On to `Cc1cc(C)cc(NC(=O)CSc2oc(-c3ccccc3)nc2S(=O)(=O)c2ccc(Cl)cc2)c1`, for which the Potency entry was “inactive”.

As to `COc1ccccc1CNC(=O)c1ccc(CS(=O)c2ccccc2Cl)o1` (stereo not given), the Potency result was “inactive”. On to `COc1ccc(NC(=O)Cn2c(=O)n(CCC(C)C)c(=O)c3cccnc32)cc1Cl`, for which the Potency entry was “inactive”.

For `C[C@@H]1O[C@@H](OC[C@H]2O[C@@H](Oc3c(-c4ccc(O)cc4)oc4cc(O)cc(O)c4c3=O)[C@H](O)[C@@H](O)[C@@H]2O)[C@H](O)[C@H](O)[C@H]1O`, the Potency entry was “inactive”. Then `CCOC(=O)Cc1csc(NC(=O)COc2ccc3c(C)cc(=O)oc3c2)n1`, with 31.6 µM (active). Turning to `COc1ccc(CCOC2OC(CO)C(OC(=O)/C=C/c3ccc(O)c(OC)c3)C(O[C@H]3O[C@@H](C)[C@H](O)[C@@H](O)[C@H]3O)C2O)cc1O` (stereo not given in full), the Potency entry was “inactive”. `COc1ccc(CNC(=O)Cc2coc3ccc(C(C)C)cc23)cc1`: the Potency entry was “inactive”. As for `COc1ccc(Br)cc1/C=N/Nc1ccc(S(=O)(=O)Nc2ccccc2C(=O)O)cc1[N+](=O)[O-]`, the figure is 15.8 µM (active); as for `Cc1ccc(CNC(=O)CCc2c(C)nc3nc(CNC(=O)OC(C)(C)C)nn3c2C)cc1`, “inactive”. `COc1ccccc1CNS(=O)(=O)c1cc(Br)cc2c1N(C(C)=O)C(C)C2` (stereo not given): the Potency entry is “inactive”. Regarding `COc1ccc(Cl)cc1NC(=O)CSc1nc2ccccc2c2nc(-c3ccccc3)nn12`, the Potency entry is “inactive”. Then `CCN(CC)S(=O)(=O)c1ccc2c(c1)nc(CN(C)C(=O)Nc1ccc(Cl)cc1)n2C`, with “inactive”. In the case of `CN1CCN(C(=O)Cn2c(C(F)(F)F)nc3ccccc32)CC1`, the Potency entry was “inactive”. Then `O=S(=O)(Nc1ccc2[nH]ncc2c1)c1ccccc1Cl`, with “inactive”. Then `CCc1cc(C(=O)Nc2nnc(C3CC3)s2)sc1C`, with 50.1 µM (active); and `CCNC(=O)CC1C(=O)N(c2ccc(F)cc2)C(=O)N1Cc1ccc(C)cc1` (stereo not given), with “inactive”; and `CCOc1ccc(CNC(=O)c2cc(-c3ccc(Cl)s3)nc3ccccc23)cc1`, with “inactive”. On to `CN(C(=O)COC(=O)c1cc(-c2ccco2)nc2ccccc12)C1CCS(=O)(=O)C1` (stereo not given), for which the Potency was 6.31 µM (active). Regarding `NC(CSC(c1ccccc1)(c1ccccc1)c1ccc(-c2ccccc2)cc1)C(=O)O` (stereo not given), the Potency is 25.1 µM (active). Then `Cc1ccc(OCC(=O)Nc2ccccc2C(=O)NC2CC2)cc1C`, with “inactive”; and `CCOC(=O)C1Nc2ccc(C(F)(F)F)cc2C2C=CCC12` (stereo not given), with 79.4 µM (active); and `Cc1ccccc1-c1nc2cc(NC(=O)c3cccc(OCCC(C)C)c3)ccc2o1`, with “inactive”. On to `CC(=O)Nc1ccc2c3c(ccc([N+](=O)[O-])c13)CC2`, for which the Potency result is “inactive”.

For `COC(=O)c1ccccc1NS(=O)(=O)c1ccc2c(c1)CCCN2C(C)=O`, the Potency entry is “inactive”.

As to `COc1ccccc1NC(=O)COC(=O)Cc1ccc(S(=O)(=O)N2CCCCC2)s1`, the Potency result was “inactive”. Consider `Cc1cccc(OCCSc2nc3ccccc3n2CC(=O)N2CCCCC2)c1C`, for which the Potency entry was “inactive”.

With `CC(NC(=O)CCc1cn(Cc2ccccc2Cl)c2ccccc12)c1ccccc1` (stereo not given), the Potency result is “inactive”. Consider `CC1CCN(c2ccc(S(=O)(=O)Nc3cc(C(=O)O)cc(C(=O)O)c3)cc2[N+](=O)[O-])CC1`, for which the Potency was 22.4 µM (active). As for `Cc1oc(-c2ccccc2)nc1Cn1c(SCc2cccc(C(F)(F)F)c2)nc2cccnc21`, the entry is “inactive”; as for `C=CCNC(=S)N1CCN(CCN=Cc2c(C)[nH]n(-c3ccc([N+](=O)[O-])cc3)c2=O)CC1`, “inactive”; as for `COc1ccccc1NC(=O)C(=O)c1cc(C)n(-c2ccccc2F)c1C`, “inactive”. `COc1ccccc1OCC(=O)Nc1nnc2n1CCS2`: the Potency entry is “inactive”. For `CCCCCCc1cc2cc(-c3nnc(-c4ccccc4)o3)c(=O)oc2cc1O`, the Potency is 39.8 µM (active).

With `Cc1ccc(S(=O)(=O)N2CCCC2C(=O)OCc2nc3sc(C)c(C)c3c(=O)[nH]2)cc1` (stereo not given), the Potency result is “inactive”. For `OC[C@H]1O[C@@H](n2cnc3c(NC4CCCC4)ncnc32)[C@H](O)[C@H]1O`, the Potency result was “inactive”. Consider `O=C(CCS(=O)(=O)c1ccc(Br)cc1)NCCc1ccc(Cl)cc1`, for which the Potency was 20 µM (active).

For `CCOc1ccccc1NC(=O)c1ccc2c(c1)CCN2S(=O)(=O)c1ccc(C)cc1`, the Potency result was “inactive”. Take `O=C(N/N=C/c1cccc([N+](=O)[O-])c1)C1CC(=O)N(c2ccc(Br)cc2)C1` (stereo not given): the Potency entry was “inactive”. As to `CCOC(=O)c1ccc(NC(=O)C2CCN(S(=O)(=O)c3ccc4c(c3)CCCC(=O)N4)CC2)cc1`, the Potency result was “inactive”.
